Source: PubChem (several laboratories)
CYP2C9 act – CYP2C9 (human) activation. recombinant CYP2C9, luciferin-H conversion, luminescence; hits give high values; factor 1 = untreated enzyme, 0 = blocked. activation factor at 5 µM. actives 1.4% (n = 96,000). AID 1024;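 active = activation factor of 2 or more for CYP2C9 at a 5 µM dose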;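 note: 0 = sulfaphenazole-blocked wells and 1 = vehicle-only wells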
CYP2C19 inhib – blocks human cytochrome P450 2C19; inhibition, % at 5 µM; CYP2C19 Supersomes, luciferin-H EGE luminescence, 30 min; AID 778; P33261; actives 21% (n = 96,000);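 active = CYP2C19 inhibition above a set limit at 5 µM in the primary screen, cut at about 50% in these data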;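 note: plate controls were negative control wells for no effect and 2.5 mM tranylcypromine positive control for full effect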
Cav3 T inh – blocks human Cav3.2 T-type calcium channel; Cav3.2-expressing cells, Fluo-4 calcium fluorescence FDSS; hits give low values; actives 4% (n = 100,000); O95180; B-score at 10 µM;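 active = single-dose well whose peak fluorescence ratio is a statistical outlier from its plate by either plate-standardised score or position-corrected B-score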
CYP2C9 inhib – blocks human cytochrome P450 2C9; CYP2C9 Supersomes, luciferin-H conversion, luminescence; actives 20% (n = 96,000); inhibition, % at 5 µM; P11712;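 active = blocking of liver enzyme CYP2C9 beyond about 50% at 5 µM, limit read from the data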
CYP2C19 act – increases human CYP2C19 enzyme activity. recombinant CYP2C19, luciferin-H EGE luminescence; hits give high values; 0 = fully inhibited enzyme, 1 = untreated enzyme. AID 1025. 96,000 tested, under 10 active. activation factor at 5 µM;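 active = activation factor of at least 2 at 5 µM in the primary screen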;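 note: 0 = wells with 2.5 mM tranylcypromine and 1 = vehicle-only wells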
* marks the source's active call; other numbers are inactive results; . = no result given. Hits are enriched below; roughly 27% of the tested compounds scored in any of these assays.

SMILES	CYP2C9 act	CYP2C19 inhib	Cav3 T inh	CYP2C9 inhib	CYP2C19 act
CC1=C(C(=O)OC(C)C)C(c2ccco2)NC(=O)N1 (stereo not given)	1.2	-11	-0.0068	-17	1.1
CNS(=O)(=O)c1cccc(C(=O)OCC(=O)c2cc(C)n(-c3ccc4c(c3)OCO4)c2C)c1	0.3	62*	-0.97	68*	0.4
CCOC(=O)CN1C(=O)C(CC)Oc2ccccc21 (stereo not given)	1.1	9	0.61	-5	0.9
CCOC(=O)c1sc(=S)n(Cc2ccccc2)c1N	0.2	28	-6.7*	79*	0.7
CCc1ccccc1-n1c(-c2ccncc2)n[nH]c1=S	0.3	68*	0.38	68*	0.3
CCCN(CCC)CCNS(=O)(=O)c1ccc2c(c1)oc(=O)n2C	1.1	-7	.	-7	1.1
Cc1ccc(S(=O)(=O)NCCOCCNS(=O)(=O)c2ccc(C)cc2)cc1	2*	68*	-0.47	-101	0.3
Cc1ccc(CC(=O)NCCCc2ccccc2)cc1	0.1	79*	-3.3	85*	0.2
CCOC(=O)c1c(C2COc3ccccc3O2)csc1N (stereo not given)	0.2	91*	-2.4	80*	0.1
O=C(c1cccc(F)c1)N1CCN(c2cccc(C(F)(F)F)c2)CC1	0.2	88*	-2	81*	0.1
COc1ccc(OCC(O)Cn2cnc(-c3ccc(Br)cc3)c2)cc1 (stereo not given)	.	.	0.68	.	.
O=C(CN1CCN(c2ccccc2)CC1)Nc1cccc(C(F)(F)F)c1	0.7	27	1	29	0.7
COc1ccccc1-c1noc(-c2cccs2)n1	0.9	27	-0.95	13	0.7
C=CCOc1c(Br)cc(CNc2nccs2)cc1OC	.	.	-7.9*	.	.
CCSc1nnnn1-c1ccccc1	0.9	32	-0.41	9	0.7
CCN(CC)S(=O)(=O)c1ccc(Cl)c(C(=O)OC)c1	2.1*	33	0.21	-113	0.7
Cc1cc2ccccn2c1C(=O)c1nc(N2CCOCC2)ncc1Cl	1	46	-0.68	-2	0.5
Clc1ccccc1CSc1ncccn1	1.3	53*	-0.0025	-34	0.5
COC(=O)C(NC(=O)Nc1ccccc1OC)C(C)C (stereo not given)	0.9	59*	0.26	12	0.4
COC(=O)c1cc(C(=O)OC)n(Cc2ccc(Br)cc2)n1	0.4	91*	-1.1	58*	0.1
CC(C)c1nc(N2CCOCC2)c(C#N)c2c1CCC2	0.8	16	-1.6	22	0.8
COc1cccc(CNc2ncnc3cc(OC)c(OC)cc23)c1	1.5	13	1.7	-47	0.9
CCCCP(=O)(CCCC)Cc1ccccc1	1	0	-0.46	4	1
Cc1ccc(C2(C(F)(F)F)NC(=O)N3CCN=C3S2)cc1 (stereo not given)	1	76*	-0.084	-4	0.2
O=C1CC(c2ccc(F)cc2)Sc2ccccc2N1 (stereo not given)	.	.	0.022	.	.
SMILES	CYP2C9 act	CYP2C19 inhib	Cav3 T inh	CYP2C9 inhib	CYP2C19 act
COCCN1C=C(C(=O)OC)C(c2cc3c(cc2Br)OCO3)C(C(=O)OC)=C1	0.7	46	-0.71	27	0.5
CN(C1=C(N2CCCCC2)C(=O)c2ccccc2C1=O)c1ccccc1	0.1	95*	-2.5	90*	0.1
COC(=O)c1ccc2nc(C3CCCCC3)c3c(c2c1)CCC3	.	.	0.11	.	.
CCOC(=O)Cc1csc(NC(=O)COc2ccc(N(C)S(=O)(=O)c3ccc(C)cc3)cc2)n1	0.1	92*	-6.5*	92*	0.1
Nc1cc(N)nc(SCC(=O)Nc2ccc(Br)cc2Cl)n1	0.4	74*	0.32	56*	0.3
COCCNC(=O)Cn1nc(C(F)(F)F)c(Cl)c1C	0.8	40	.	19	0.6
COc1cccc(NC(=O)CNC(=O)c2cccs2)c1	0.7	47	0.0033	28	0.5
COc1cccc(C(=O)OCC(=O)Nc2ccccc2N2CCOCC2)c1	0.5	39	-1.2	51*	0.6
Cc1cccc(NC(=S)NNC(=O)c2csc(C(C)C)c2)c1	.	.	-5.5*	.	.
COc1ccc(OC)c(-n2c(-c3cccc(O)c3)n[nH]c2=S)c1	1	-5	0.69	-4	1
Cc1nc(C(C)(C)O)n(-c2ccccc2)n1	1	10	1	4	0.9
Cc1c(Cl)c(C(F)(F)F)nn1CC(=O)N1CCSCC1	.	.	-0.09	.	.
Cc1ccc(Cn2cnc3ccccc32)cc1	0.4	77*	-0.76	58*	0.2
CCCCC(=O)NCCc1ccc(OC)cc1	0.7	57*	0.2	26	0.4
Cc1ccc(S(=O)(=O)N(CC(=O)NCc2ccco2)Cc2ccccc2F)cc1	0.4	37	-1.4	62*	0.6
Cc1ccc(-c2ccc(/C=C(\C#N)C(=O)Nc3cc(C)nn3-c3ccccc3)o2)cc1	1	10	-6.6*	-4	0.9
CN(C(=O)c1ccc(=O)[nH]c1)C1(C(=O)NC2CCCCC2)CCCCC1	1.1	-11	-0.96	-8	1.1
Cc1c(C#N)c2ccccc2n1CC(=O)NCc1ccccc1	.	.	-1.6	.	.
Cc1ccc(F)cc1NC(=O)c1c(-c2ccccc2)noc1C	0.9	53*	-2.7	13	0.5
CCOC(=O)c1cc(C#N)c(Oc2ccccc2)nc1-c1ccccc1	0.7	22	-1.5	33	0.8
CCOC(=O)c1cnc(SC)nc1Oc1cccc(NC(=O)c2ccc(C)cc2)c1	0.6	3	-3.4	40	1
COC(=O)c1ccc(CN(C(C)=O)c2ccccc2)o1	1	69*	-0.041	2	0.3
CCOC(=O)c1sc2nc(C(C)C)c3c(c2c1N)CC(C)(C)OC3	0.3	5	-0.59	69*	0.9
CCCNC(=O)NC(=O)COC(=O)c1ccc(OC)c(S(=O)(=O)N2CCCc3ccccc32)c1	0	37	-7.5*	95*	0.6
COc1ccc(CCNc2nncc(=O)[nH]2)cc1OC	0.8	20	0.61	18	0.8
SMILES	CYP2C9 act	CYP2C19 inhib	Cav3 T inh	CYP2C9 inhib	CYP2C19 act
Cc1ccnc(NS(=O)(=O)c2ccc(N=CC3=C(O)CC(C)(C)CC3=O)cc2)n1	1.2	-19	0.31	-24	1.2
Cc1cccc(OCC(=O)Nc2cccc(-c3nnc(-c4ccccc4)o3)c2)c1C	0.1	74*	-1.1	90*	0.3
Cc1cc(C=O)c(C)n1-c1ccc(N2CCCC2)c([N+](=O)[O-])c1	0.6	70*	-1	44	0.3
CCOP(=O)(c1ccc(N(C)C)cc1)C(O)c1ccccc1OC (stereo not given)	1.2	34	-0.05	-19	0.7
CCN(CC)C(=O)c1sc(NC(=O)c2ccc(C)c([N+](=O)[O-])c2)c(C#N)c1C	1	1	.	2	1
CCNc1nc(NCC)nc(C(=O)NN)n1	.	.	-0.62	.	.
Cc1csc(SCCn2c(N3CCN(c4ccccc4)CC3)nc3c2c(=O)[nH]c(=O)n3C)n1	0.5	49	1.2	52*	0.5
